Consider 40 compounds from PubChem BioAssay (NCATS).

Inconclusive results are not listed. Where a call stands in place of a potency, no number is given. Activity calls are given as the source filed them. Calls follow the shape of the dose curve; as a rule, active = well fitted inhibition curve with a large enough effect; inconclusive = small, poorly fitted or top-dose-only effect; inactive = flat fitted curve, though single readings scatter.

Sequence of Calcium and integrin-binding protein 1 (Homo sapiens) (Q99828 whole entry, looked up): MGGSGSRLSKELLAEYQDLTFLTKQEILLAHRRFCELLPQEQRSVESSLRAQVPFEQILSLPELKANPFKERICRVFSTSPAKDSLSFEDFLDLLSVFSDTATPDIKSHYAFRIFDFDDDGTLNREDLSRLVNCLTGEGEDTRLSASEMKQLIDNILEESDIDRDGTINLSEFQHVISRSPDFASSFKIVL

This test deals with Calcium and integrin-binding protein 1 (Homo sapiens) (UniProt Q99828). Nature of the test: Primary qHTS for Identification of Calcium Integrin Binding Protein 1 (CIB1) Competitor (AID 1508620). Also: top concentration of the series differs between compounds. As to conditions: CIB1-GST / FITC-alphaIIb peptide fluorescence polarization; series mostly up to 114 µM. In short, it runs like this:
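Fluorescence polarization competition: GST-tagged CIB1 (1 uM final) preincubated with compound 15 min at room temperature, then FITC-labelled alphaIIb peptide (100 nM final) added. After 15 min at room temperature, polarization read at Ex 480/Em 540.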
Background: qHTS replaces the single test concentration by a dilution series.
`Cc1cc2[nH]c3c(=O)n(Cc4ccccc4F)ncc3c2s1`: the Potency result was “inactive”.

Consider `Fc1ccccc1-c1ccc(Nc2nc(-c3ccncc3)nc3ccccc23)cc1F`, for which the Potency entry is “inactive”.

With `Cc1nnc(-c2cnn(C)c2N)o1`, the Potency result is “inactive”.

In the case of `Cc1cc(C)nc(NC(=S)N2CCN(c3cc(C#N)cc(C#N)c3)CC2)c1`, the Potency result was “inactive”.

With `O=C(CNC(=O)c1ccccc1)OC(Cc1ccccc1)C(=O)Nc1cc(C(F)(F)F)ccc1Cl` (stereo not given), the Potency entry is “inactive”.

Regarding `COc1ccc(CSc2nc3ncc(Br)cc3[nH]2)cc1F`, the Potency result is “inactive”.

For the compound `CCOc1ccc(CNc2ccc(-c3nc4ccccc4[nH]3)cc2)cc1`, the Potency entry was “inactive”.

Turning to `COc1cc(O)c(C(CC(=O)N2CCC(Cc3ccccc3)CC2)c2ccc3c(c2)OCO3)c(OC)c1` (stereo not given), the Potency result is “inactive”.

For `CCC(=O)NC(c1cc(Cl)c2cccnc2c1O)C(C)C` (stereo not given), the Potency entry is “inactive”.

With `Cc1ccc(OCCn2c(CCNC(=O)c3cccc(C)c3)nc3ccccc32)cc1`, the Potency result is “inactive”.

`CCN(Cc1sccc1C)c1ncnc2ccc(-c3ccc4c(c3)OCO4)cc12`: the Potency entry was “inactive”.

In the case of `O=C(Nc1ccc(Cl)c(C(F)(F)F)c1)Nc1nnc(-c2ccncc2)s1`, the Potency entry was “inactive”.

For `Cc1nc(-c2ccc([S+](=O)([O-])N3CCN([S+](=O)([O-])c4c(F)cccc4F)CC3)s2)cs1`, the Potency entry was “inactive”.

For the compound `Cc1cc(N[S+](=O)([O-])c2ccc(NC(=O)Cc3ccc(F)c(C)c3)cc2)no1`, the Potency entry was “inactive”.

For the compound `CCOC(=O)c1cccc(-n2cnc(/C=C3\NC(=O)N(CC(=O)OC(C)(C)C)C3=O)c2)c1`, the Potency entry was “inactive”.

For `FC(F)(F)c1ccccc1-c1nc(NCc2ccc(-c3cccc4ccccc34)cc2)c2ccccc2n1`, the Potency entry was “inactive”.

For `O=S(=O)(c1ccc(C(F)(F)F)cc1)N1CCN(S(=O)(=O)c2ccc3c(c2)OCCO3)CC1`, the Potency result is “inactive”.

For the compound `O=C1CCCC2=C1C(c1cccc(Oc3ccccc3)c1)N=C(Nc1nc3ccccc3o1)N2` (stereo not given), the Potency result is “inactive”.

`O=C1CCc2cc(S(=O)(=O)Nc3ccc(F)c(Cl)c3)ccc2N1`: the Potency entry is “inactive”.

For `O=C(Nc1ccc(-c2nc3ccccc3[nH]2)cc1)Nc1ccc2occc2c1`, the Potency result was “inactive”.

Regarding `Cc1cc(-c2nnc3n2CCCCC3)c(C)n1-c1ccc(Br)cc1`, the Potency entry was “inactive”.

Turning to `Cc1nnc(CN(C)c2ncnc3ccc(-c4ccc5c(c4)OCO5)cc23)o1`, the Potency result was “inactive”.

As to `CN(Cc1ncc[nH]1)c1ncnc2ccc(-c3ccc4c(c3)OCO4)cc12`, the Potency result was “inactive”.

Consider `Cc1ccnc(NC(=S)Nc2cccc([S+](=O)([O-])Nc3ccccc3F)c2)c1`, for which the Potency result was “inactive”.

Regarding `c1cncc(CNc2ncnc3ccc(-c4ccc5c(c4)OCO5)cc23)c1`, the Potency entry was “inactive”.

Consider `O=C(CNC(=O)c1ccccc1)OC(CCc1ccccc1)C(=O)Nc1cc(C(F)(F)F)ccc1Cl` (stereo not given), for which the Potency entry was “inactive”.

`O=S(=O)(c1ccc2c(c1)OCCO2)N1CCN(S(=O)(=O)c2ccco2)CC1`: the Potency entry was “inactive”.

As to `O=P(c1ccccc1)(c1ccccc1)c1cnc2ccccn12`, the Potency result is “inactive”.

As to `COc1cccc(NC(=S)N2CCN(c3cccc(Cl)c3Cl)CC2)n1`, the Potency entry is “inactive”.

As to `Cc1cc(C)nc(NC(=S)N2CCN(c3ccc4cnccc4c3)CC2)c1`, the Potency entry was “inactive”.

Turning to `O=C(Nc1ccc2ccccc2c1)Nc1nnc(-c2ccc(Cl)cc2Cl)s1`, the Potency result is “inactive”.

In the case of `O=C(NCc1ccc(Cl)c(Cl)c1)Nc1nnc(-c2ccncc2)s1`, the Potency entry is “inactive”.

For the compound `COc1cccc(C2C(C#N)=C(NC(=O)CCc3ccccc3)Oc3ccc4ccccc4c32)c1` (stereo not given), the Potency result is “inactive”.

In the case of `Cc1ccc(CNc2ncnc3ccc(-c4ccoc4C)cc23)o1`, the Potency result is “inactive”.

On to `N[C@@H](CCC(=O)O)C(=O)Nc1ccc(Cl)cc1C(=O)c1ccc[nH]1`, for which the Potency result is “inactive”.

Take `O=C(O)CNc1cccc(-c2nn3c(=O)cc(N4CCNCC4)nc3s2)c1`: the Potency result is “inactive”.

On to `Cc1ccc(OCCn2c(CCNC(=O)c3ccccc3)nc3ccccc32)cc1`, for which the Potency result was “inactive”.

As to `CC(=O)Nc1sc2c(c1-c1cccc3ccccc13)CCNC2`, the Potency result is “inactive”.

In the case of `COc1ccc(C2Nc3ccccc3C(=O)N2Cc2ccc3c(c2)OCO3)cc1COc1c(C)cc(NC(C)=O)cc1C` (stereo not given), the Potency result was “inactive”.

For the compound `CCC(C)(CCN1CCOCC1)N(Cc1cc2ccccc2n(C)c1=O)C(=O)C1CCCCC1` (stereo not given), the Potency result is “inactive”.
